# Screening results (PubChem)
# ALDH1A1 block: inhibitors of human aldehyde dehydrogenase 1A1 | Purified ALDH1A1, NADH fluorescence, propionaldehyde substrate | Potency, µM (doses to about 75.3 µM), for the others: top-dose activity, negative = inhibition, hits mostly inhibitors | actives 7.3% (n = 220,000) | AID 1030;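 note: potency is the fitted concentration of half-maximal effect; plate controls were no enzyme wells and a reference inhibitor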
# Target sequence (P00352 whole entry, looked up): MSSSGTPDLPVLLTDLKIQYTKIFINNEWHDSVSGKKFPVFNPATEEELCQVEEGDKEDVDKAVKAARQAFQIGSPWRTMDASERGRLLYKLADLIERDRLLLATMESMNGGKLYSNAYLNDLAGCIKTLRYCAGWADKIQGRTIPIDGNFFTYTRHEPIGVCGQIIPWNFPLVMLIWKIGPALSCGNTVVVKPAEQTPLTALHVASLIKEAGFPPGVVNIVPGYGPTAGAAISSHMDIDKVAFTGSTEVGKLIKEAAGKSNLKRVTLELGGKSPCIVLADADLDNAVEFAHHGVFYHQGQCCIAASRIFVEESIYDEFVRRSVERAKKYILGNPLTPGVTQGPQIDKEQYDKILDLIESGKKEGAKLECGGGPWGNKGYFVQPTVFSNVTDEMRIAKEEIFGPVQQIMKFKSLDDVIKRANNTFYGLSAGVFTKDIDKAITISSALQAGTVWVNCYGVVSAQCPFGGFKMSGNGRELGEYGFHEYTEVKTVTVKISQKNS
# Lamin A splicing: modulators of lamin A splicing | HeLa LMNA splicing GFP/RFP minigene ratio, 48 h | Potency, µM (doses to about 46.1 µM), without a hit: at the highest dose ratio change, negative = inhibition, actives largely listed as inhibitors | actives 0.01% (n = 200,000) | AID 1487; active = well fitted inhibition curve with a large enough effect in the signal ratio, with a control signal flat, not every such curve was filed as active; inconclusive = small, poorly fitted or top-dose-only effect, or effect the other way, or a change in a side signal; the % refers to the signal ratio; note: potency is the fitted concentration of half-maximal effect
#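 S3 HeLa cells stably expressing lamin A-EGFP splicing minigene plus DsRed2, 600 cells/well, 48 h compound exposure at 37C. Laser-scanning cytometry; analysed as GFP (500-530 nm)/RFP (575-640 nm) total intensity ratio; 0.5% DMSO vehicle.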
# PNC assembly inh: perinucleolar compartment assembly inhibition; PC3M PTB-GFP, PNC prevalence imaging, 16 h; stronger effect = lower value; AID 2417; actives 3.1% (n = 140,000); activity change (PNC), negative = inhibition, % at 10 µM;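 active = readout at or below -70, meaning at least 70% loss of cells showing the perinucleolar compartment, a nuclear body marking cancer cells; inconclusive = readout between -30 and a set limit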;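 note: plate controls were DMSO wells for no effect and camptothecin positive control wells for full effect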
#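 Read-out is percentage of cells bearing a perinucleolar compartment, from automated 20x imaging of fixed, Hoechst-stained PC3M PTB-GFP cells. Cells were seeded 4 h, then exposed 16 h to compound (23 nl of library stock) in duplicate plates.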
# KinaseGlo FLuc: blocks Kinase-Glo luciferase, a counter-screen artifact; Kinase-Glo luciferase, ATP luminescence, 8 min; Potency, µM (series often up to 38.3 µM), without a hit: at the top dose activity change, negative = inhibition, hits mostly inhibitors; actives 0.28% (n = 200,000); AID 1379; active = well fitted inhibition curve with a large enough effect; inconclusive = small, poorly fitted or top-dose-only effect; note: potency is the fitted concentration of half-maximal effect; nearly all actives have a fitted effect of over 60% in size
#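 Compounds were added to a substrate mix at pH 7.2 (50 mM imidazole, 10 uM ATP, within the enzyme's linear range), followed by Kinase-Glo detection reagent; luminescence was measured after 8 minutes at ambient temperature.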
# HPGD inh: HPGD (human) dehydrogenase inhibition; P15428; purified HPGD, NADH fluorescence kinetic, PGE2 substrate; Potency, µM, for inactives: at the top dose activity change, negative = inhibition, usual class: inhibitors; actives 4.3% (n = 150,000); AID 894; note: potency is the fitted concentration of half-maximal effect
#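 20 nM HPGD preincubated 15 min at room temperature with compound in 50 mM Tris-HCl pH 8, 0.01% Tween 20. Started with 1 mM NAD+ and 30 uM prostaglandin E2; NADH fluorescence (360/450 nm) read 5 times over 30-s intervals, last minus first.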
# Starred values were filed as active, the others as inactive; u = inconclusive; x = no result given; ! = not confirmed by another sample; [ ] = remark or other dose. Most compounds without a hit are left out; they make up all but 10% or so of the library. Unless noted, calls come from the whole dose curve; as a rule, active = well fitted inhibition curve with a large enough effect (not every such curve was filed as active); inconclusive = small, poorly fitted or top-dose-only effect, or another doubt; inactive = no such curve, though single readings can be large or run the other way. Unless noted, % is set by controls: 0 for no effect and ±100 for the full control effect.
SMILES,ALDH1A1 block,Lamin A splicing,PNC assembly inh,KinaseGlo FLuc,HPGD inh
CC(=O)NC1C(=O)N(CCc2ccccc2)c2ccc(Br)cc21 (centres undefined),u,5.3%,25.2,1.1%,-15.3%
O=C(CC(C(=O)O)c1ccc(Cl)cc1)c1ccccc1 (centres undefined),3.1%,-8.0%[46 µM],x,7.8%,x
O=C(C(Cc1ccccc1)n1cccc1)N1CCN(Cc2ccccc2)CC1 (centres undefined),u,-8.8%,13.2,2.7%,-1.3%
COc1ccc(S(=O)(=O)N2CCC(C(=O)N3CCOCC3)CC2)cc1,-2.3%,-10.4%,-100.0*,5.2%,-7.2%
CC(O)CNc1cnccn1 (centres undefined),u,x,x,9.6%,x
CO/N=C(/C)CCC(=O)OC[C@@H]1O[C@H](c2ccccc2)C=C[C@@H]1Oc1ccc(OC)cc1,-1.4%[13.5 µM],x,x,x,x
Cn1nc(-c2ccc(OCC(=O)Nc3ccccc3)cc2)c2ccccc2c1=O,-10.1%,u,u,1.0%,28.2µM*
Cc1ccc(/C=N/NC(=O)CSc2nnc(-c3ccc(Cl)cc3)n2-c2ccc(Cl)cc2)o1,10µM*,18.8%,23.7,-2.1%,-3.9%
COc1cccc(OC)c1C(=O)NC(=S)Nc1ccc2c(c1)C(=O)N(C)C2=O,-15.5%,-20.5%,-6.6,-1.9%,u
COc1cc(OC)c(NC(=O)CCc2nc(C3=CCN(Cc4cccc(Cl)c4)CC3)no2)cc1Cl,x,-4.6%[46 µM],x,x,x
CCCCC(CC)COP(=O)(OCC(CC)CCCC)OCC(CC)CCCC (centres undefined),-4.5%,x,x,x,-5.2%
CC(=O)OCCCNc1cc(Sc2ccc(Cl)cc2)c2nonc2c1[N+](=O)[O-],u,-0.4%,45.1,-2.4%,12.6µM*
COc1cccc(/C=N/Nc2ccc(C(=O)O)cc2)c1O,10.9%,13.2%[46 µM],x,8.91µM*,x
CCCN1C(=O)c2cccc3c(N4CCCCC4)ccc(c23)C1=O,2.9%,-6.0%,-88.3*,-2.9%,-13.2%
S=C1NC2=C(CCCC2=C2SCCCS2)C(c2ccccc2)N1 (centres undefined),1µM*,x,x,-3.8%,x
O=C(CCS(=O)(=O)c1cc(Br)cc2c1N(C(=O)C1CC1)CC2)NCc1ccco1,11.2µM*,15.2%,-25.8,9.3%,-15.9%
CCOC(=O)N1CCN(C(=O)c2ccc(CNS(=O)(=O)c3ccc(OC)cc3)cc2)CC1,-17.4%,2.9%,-25.6,10.8%,-9.2%
COc1ccc(Cl)cc1NC(=O)COC(=O)CNC(=O)c1ccc([N+](=O)[O-])c(C)c1,8.9%,-6.4%,41.4,-0.5%,-20.1%
CCn1c(SCC(=O)N=Nc2c(O)[nH]c3ccccc23)nc2ccccc21,6.31µM*,u,-8.5,0.1%,-13.3%
Oc1cc2c(cc1O)C1c3ccc(O)c(O)c3OCC1(O)C2 (centres undefined),11.2µM*!,x,x,u,1.12µM*
O=C(CNC(=S)N(Cc1ccccc1)Cc1cccnc1)NCc1ccccc1,17.8µM*,x,x,12.9%,x
CCCCCn1c(CN2CCN(c3cccc(Cl)c3)CC2)nc2c1c(=O)n(C)c(=O)n2C,3.55µM*,u,-5.2,-0.1%,-12.0%
O=C(NCc1ccco1)c1ccc(C(=O)NCc2ccco2)s1,2.1%,-8.9%,u,-3.7%,-12.4%
CCOC(=O)c1cccc(NC(=O)N2CC(CC)Oc3ccccc32)c1 (centres undefined),x,-8.9%[46 µM],x,x,x
CCC(=O)N1CCc2cc(Br)cc(S(=O)(=O)N3CCC(C(=O)Nc4ccc(OC)cc4)CC3)c21,x,0.7%[46 µM],x,x,x
SMILES,ALDH1A1 block,Lamin A splicing,PNC assembly inh,KinaseGlo FLuc,HPGD inh
O=C(CSc1cn(Cc2ccccc2)c2ccccc12)NCc1ccc(F)cc1,7.94µM*,15.1%,59.7,0.7%,-7.5%
CCN=C1NN=C(c2ccc(C)cc2)CS1,25.1µM*,10.2%,32.2,-13.9%,28.2µM*
Cc1sc2nc(C3CC3)nc(SCC(=O)N3CCCc4ccccc43)c2c1C,u,-29.1%,10.5,-0.3%,-4.2%
CCN(CC)S(=O)(=O)c1ccc2c(c1)nc(CN(C)C(=O)Nc1cccc(Cl)c1)n2C,x,-9.9%[46 µM],x,x,x
O=C(Nc1nccs1)c1ccc(-c2ccc(F)cc2)o1,22.4µM*,x,x,-5.0%,x
COc1ccc(CNC(=O)/C=C/c2ccc(S(=O)(=O)NCc3ccco3)cc2)cc1OC,45.3%,u,25.2,-5.4%,-8.7%
Cn1cnnc1SC(C(=O)c1ccccc1)c1ccccc1 (centres undefined),u,-14.7%,-9.9,-3.9%,-25.3%
